From PMC5540273 (PLoS ONE, 2017)

Columns and labels:
Settings in all cases: concentration: 1 μM,replicates: in singlicate; n = 1
TNNI3K = tested on: TNNI3K
TRKA = tested on: T1, TRKA
T1 construct: gene NTRK1

TRKB = tested on: TRKB
TRKC = tested on: T2, TRKC
T2 construct: gene NTRK3

TRPM6 = tested on: TRPM6
TSSK1B = tested on: TSSK1B
TSSK3 = tested on: TSSK3
TTK = tested on: TTK
TXK = tested on: TXK
[1] = tested on: TYK2(JH1domain-catalytic)
[2] = tested on: TYK2(JH2domain-pseudokinase)
TYRO3 = tested on: TYRO3
ULK1 = tested on: ULK1
ULK2 = tested on: ULK2
ULK3 = tested on: ULK3
VEGFR2 = tested on: T3, VEGFR2
T3 construct: gene KDR

VPS34 = tested on: T4, VPS34
T4 construct: gene PIK3C3

VRK2 = tested on: VRK2
WEE1 = tested on: WEE1
WEE2 = tested on: WEE2
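Further: KINOMEscan kinase panel screen.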

## CC(C)Nc1cc(-c2ccc3c(N)n[nH]c3c2)nc(N)n1 [GSK2221681]
TNNI3K
  %Inh: 0%
TRKA
  %Inh: 0%
TRKB
  %Inh: 0%
TRKC
  %Inh: 0%
TRPM6
  %Inh: 13%
TSSK1B
  %Inh: 1%
TSSK3
  %Inh: 58%
TTK
  %Inh: 24%
TXK
  %Inh: 0%
[1]
  %Inh: 0%
[2]
  %Inh: 8%
TYRO3
  %Inh: 0%
ULK1
  %Inh: 76%
ULK2
  %Inh: 22%
ULK3
  %Inh: 9%
VEGFR2
  %Inh: 4%
VPS34
  %Inh: 0%
VRK2
  %Inh: 0%
WEE1
  %Inh: 8%
WEE2
  %Inh: 0%

## COc1ccc(C[C@@H](CN)NC(=O)c2cc(Br)c(-c3ccnc4[nH]ccc34)s2)cc1.Cl.Cl [GSK1389063]
TNNI3K
  %Inh: 27%
TRKA
  %Inh: 91.8%
TRKB
  %Inh: 90.8%
TRKC
  %Inh: 90.3%
TRPM6
  %Inh: 0%
TSSK1B
  %Inh: 28%
TSSK3
  %Inh: 12%
TTK
  %Inh: 23%
TXK
  %Inh: 30%
[1]
  %Inh: 82%
[2]
  %Inh: 23%
TYRO3
  %Inh: 0%
ULK1
  %Inh: 40%
ULK2
  %Inh: 16%
ULK3
  %Inh: 12%
VEGFR2
  %Inh: 58%
VPS34
  %Inh: 35%
VRK2
  %Inh: 47%
WEE1
  %Inh: 0%
WEE2
  %Inh: 18%

## C[C@@H](Oc1cc(-c2cnn(C3CCNCC3)c2)cnc1N)c1c(Cl)ccc(F)c1Cl
TNNI3K
  %Inh: 88%
TRKA
  %Inh: 99.9%
TRKB
  %Inh: 99.7%
TRPM6
  %Inh: 21%
TSSK1B
  %Inh: 0%
TSSK3
  %Inh: 0%
TTK
  %Inh: 0%
TXK
  %Inh: 41%
[1]
  %Inh: 84%
[2]
  %Inh: 43%
ULK1
  %Inh: 67%
ULK2
  %Inh: 53%
ULK3
  %Inh: 32%
VEGFR2
  %Inh: 22%
VPS34
  %Inh: 0%
VRK2
  %Inh: 11%
WEE1
  %Inh: 0%
WEE2
  %Inh: 0%

## CNC(=O)c1ccccc1Sc1ccc2c(/C=C/c3ccccn3)n[nH]c2c1
TNNI3K
  %Inh: 0%
TRKA
  %Inh: 77%
TRKB
  %Inh: 15%
TRKC
  %Inh: 0%
TRPM6
  %Inh: 0%
TSSK1B
  %Inh: 0%
TSSK3
  %Inh: 1%
TTK
  %Inh: 0%
TXK
  %Inh: 0%
[1]
  %Inh: 0%
[2]
  %Inh: 0%
TYRO3
  %Inh: 0%
ULK1
  %Inh: 20%
ULK2
  %Inh: 58%
VEGFR2
  %Inh: 99.9%
VPS34
  %Inh: 3%
VRK2
  %Inh: 0%
WEE1
  %Inh: 0%

## Cc1cc(C(=O)Nc2ccc(Oc3ccc4nc(NC(=O)C5CC5)cn4n3)cc2)nn1-c1ccccc1
TNNI3K
  %Inh: 14%
TRKA
  %Inh: 100%
TRKB
  %Inh: 64%
TRKC
  %Inh: 12%
TRPM6
  %Inh: 0%
TSSK1B
  %Inh: 0%
TSSK3
  %Inh: 0%
TTK
  %Inh: 26%
TXK
  %Inh: 22%
[1]
  %Inh: 15%
[2]
  %Inh: 0%
TYRO3
  %Inh: 37%
ULK1
  %Inh: 0%
ULK2
  %Inh: 0%
ULK3
  %Inh: 0%
VPS34
  %Inh: 0%
VRK2
  %Inh: 0%
WEE1
  %Inh: 15%
WEE2
  %Inh: 7%

## Cl.Oc1cc(-c2nc(-c3ccccc3)[nH]c2-c2ccncc2)ccc1Cl [SB-386023]
TNNI3K
  %Inh: 14%
TRKA
  %Inh: 19%
TRKB
  %Inh: 6%
TRKC
  %Inh: 12%
TRPM6
  %Inh: 23%
TSSK1B
  %Inh: 0%
TSSK3
  %Inh: 0%
TTK
  %Inh: 29%
TXK
  %Inh: 42%
[1]
  %Inh: 0%
[2]
  %Inh: 0%
TYRO3
  %Inh: 58%
ULK1
  %Inh: 7%
ULK2
  %Inh: 25%
ULK3
  %Inh: 25%
VEGFR2
  %Inh: 20%
VPS34
  %Inh: 14%
VRK2
  %Inh: 0%
WEE1
  %Inh: 0%
WEE2
  %Inh: 11%

## O=C(NCCCN1CCOC1=O)c1cnc(NCc2cc(Cl)ccc2Cl)nc1NC1CCCC1
TNNI3K
  %Inh: 9%
TRKA
  %Inh: 15%
TRKB
  %Inh: 0%
TRKC
  %Inh: 4%
TRPM6
  %Inh: 2%
TSSK1B
  %Inh: 0%
TSSK3
  %Inh: 0%
TTK
  %Inh: 17%
TXK
  %Inh: 17%
[1]
  %Inh: 0%
[2]
  %Inh: 0%
TYRO3
  %Inh: 46%
ULK1
  %Inh: 0%
ULK2
  %Inh: 0%
ULK3
  %Inh: 0%
VEGFR2
  %Inh: 0%
VPS34
  %Inh: 0%
VRK2
  %Inh: 7%
WEE1
  %Inh: 0%
WEE2
  %Inh: 0%

## CCN(CC)CCOc1ccc(Nc2ncc3cc(-c4c(Cl)cccc4Cl)c(=O)n(C)c3n2)cc1 [SB-601273]
TNNI3K
  %Inh: 100%
TRKA
  %Inh: 100%
TRKB
  %Inh: 43%
TRKC
  %Inh: 92.9%
TRPM6
  %Inh: 48%
TSSK1B
  %Inh: 56%
TSSK3
  %Inh: 24%
TTK
  %Inh: 59%
TXK
  %Inh: 99.5%
[1]
  %Inh: 96.7%
[2]
  %Inh: 25%
TYRO3
  %Inh: 100%
ULK1
  %Inh: 92.4%
ULK2
  %Inh: 95.2%
ULK3
  %Inh: 59%
VEGFR2
  %Inh: 97.6%
VPS34
  %Inh: 44%
VRK2
  %Inh: 46%
WEE1
  %Inh: 99.9%
WEE2
  %Inh: 99.7%
